# Reference: paper PMC7819943, “Rice protein-binding microarrays: a tool to detect cis-acting elements near promoter regions in rice”
# Over roughly 68,000 sequences, “fluorescence intensity (a.u.)” has its median near 9,100; the highest 2% begin near 16,000. Many of the other results were omitted from the sample, so the highest values are more common in it than they were.
# Molecular target: OsWRKY34 (Oryza sativa, UniProt Q0JBA9 1-250)
# Test: protein-binding microarray (RPBM); PBS, 2% BSA, 51.3 ng/ul salmon testes DNA, 50 uM zinc acetate, 200 nM TF, 25 C, 1 h; high values mean tight binding
# Details: protein: recombinant; tags: N-terminal polyhistidine and DsRed monomer fusion (pET32a); label: CyDye5-dUTP incorporated in the synthesized complementary strand; 3' TTTTT single-stranded linker to array surface; dsDNA, one strand shown
# Method in brief: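 Ni–NTA purification followed expression in E. coli BL21-CodonPlus of transcription factors fused N-terminally to a polyhistidine tag and DsRed. At 200 nM in PBS with 2% BSA, salmon testes DNA and 50 µM zinc acetate, the protein was incubated for 1 h at 25 °C with a custom Agilent array that had been primer-extended with Cy5-dUTP and blocked with 2% BSA. After washing, the array was read on an Axon 4000B scanner. The binding signal is per-feature fluorescence intensity in arbitrary units.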
# Sequence of OsWRKY34 (Q0JBA9 entry or part of it): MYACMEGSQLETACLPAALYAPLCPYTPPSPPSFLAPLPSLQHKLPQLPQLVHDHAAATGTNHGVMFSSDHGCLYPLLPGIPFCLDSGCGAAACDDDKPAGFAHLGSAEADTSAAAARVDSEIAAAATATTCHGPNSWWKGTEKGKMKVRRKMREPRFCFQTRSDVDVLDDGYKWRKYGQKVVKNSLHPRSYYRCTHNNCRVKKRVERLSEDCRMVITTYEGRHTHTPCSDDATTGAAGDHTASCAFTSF
row,Sequence,binding signal
1,GCTTACTGGTTATGGTTGGTAGGGTTGGACGTGTAACAGACGGAGTCACCTAGTGCAG,20900 fluorescence intensity (a.u.)
2,TTCCTGGTTGCTTCTTTTGCAGTTTTTTTTTTCCCTTCCTCGGAGTCACCTAGTGCAG,10100 fluorescence intensity (a.u.)
3,GTTGACTTTTTAGCACGTGTTTGACCGTTCGTCTTATTAACGGAGTCACCTAGTGCAG,9780 fluorescence intensity (a.u.)
4,TTCAATGACAATGTTGACTTTTTGACAAACGTTTAACCTTCGGAGTCACCTAGTGCAG,10200 fluorescence intensity (a.u.)
5,CTTCGATTGGTTTGTTGGTTTGACTGGAATTCGGATGGATCGGAGTCACCTAGTGCAG,10100 fluorescence intensity (a.u.)
6,TTCCGCGTCAACCACCACCGCGCCGGCGTGCGCCTCCGCGCGGAGTCACCTAGTGCAG,10300 fluorescence intensity (a.u.)
7,GTGGGTTTCTAGCATCATAGGGGTATTGTAGTAACTTCCTCGGAGTCACCTAGTGCAG,17400 fluorescence intensity (a.u.)
8,GGATTTTCTTCCGATCTCGCTTCCACCTCGCCGCCTCGCCCGGAGTCACCTAGTGCAG,9120 fluorescence intensity (a.u.)
9,GGCCCATCTGACCAAGCCCAGCTCGCGTCGTCGTGTTGATCGGAGTCACCTAGTGCAG,8930 fluorescence intensity (a.u.)
10,TTTTTTCTGTTTGTCCTCCATATATGTCAGCTCTAAAAATCGGAGTCACCTAGTGCAG,9300 fluorescence intensity (a.u.)
11,TGCCTAACAATTCTTTTTATTCGCGACGTCAATATACTACCGGAGTCACCTAGTGCAG,9730 fluorescence intensity (a.u.)
12,AGGTGGAGGCGCCGGTGTGGGTGGTGGAGCGGGAGGAGGTCGGAGTCACCTAGTGCAG,8610 fluorescence intensity (a.u.)
13,TCTTCGGTTTACTTATGTCCTGGCTGGTTGGGAGGGGACACGGAGTCACCTAGTGCAG,19100 fluorescence intensity (a.u.)
14,TTTCATGCGTTCCAAGTTGTCATTACTCCTTTGTACTCTCCGGAGTCACCTAGTGCAG,10700 fluorescence intensity (a.u.)
15,ACTGTCGTGCCACAGTGGACGTGTGCGGCAGGTGAAGCACCGGAGTCACCTAGTGCAG,49100 fluorescence intensity (a.u.)
16,CGCCAACTCAACGCTGAAGCCGCTGCCTCACCATCTCGTCCGGAGTCACCTAGTGCAG,8780 fluorescence intensity (a.u.)
17,TACCTGATTTGTGCATATGTTTCTTTCTGTTTTGCCCTTACGGAGTCACCTAGTGCAG,8170 fluorescence intensity (a.u.)
18,ATAGCCAACTATTACTTTTAAATTATTTATAGTCAAATTTCGGAGTCACCTAGTGCAG,9190 fluorescence intensity (a.u.)
19,TCTTTCTTCCATTGCACCTAGCTTTCATCTTCTTCTCTTCCGGAGTCACCTAGTGCAG,14200 fluorescence intensity (a.u.)
20,TGGTGGCGTCTGTATTGGGTTTCTTTCTCCAAGTTATATTCGGAGTCACCTAGTGCAG,9710 fluorescence intensity (a.u.)
21,CTAGTGAGGGGCGGGCGGGCGGGCAAGGGGAGCGGATGGGCGGAGTCACCTAGTGCAG,19100 fluorescence intensity (a.u.)
22,AATACTTGCGAGCTCCGATCTCTTCTTCTTCTTCGTGAGCCGGAGTCACCTAGTGCAG,8180 fluorescence intensity (a.u.)
23,GTTCTCACACTTCAGATTGTTATGTTTGGCTATGCTGTCTCGGAGTCACCTAGTGCAG,9600 fluorescence intensity (a.u.)
24,CCTTCTCGGGCTTTGTTGTACGTATGCGTCTCGTGTTGGGCGGAGTCACCTAGTGCAG,8780 fluorescence intensity (a.u.)
25,GCCGTCCGCCGTGAGCCGGTGCTGTCCACGACGTCGTCTTCGGAGTCACCTAGTGCAG,9640 fluorescence intensity (a.u.)
26,GCTCGCCGCGTGCTCTCGTCATCCATCCGACCCACGCCCGCGGAGTCACCTAGTGCAG,11000 fluorescence intensity (a.u.)
27,TACTTTATCCGCGGCGGGTAGCTGGGGAGGGAGGGGAGGCCGGAGTCACCTAGTGCAG,22500 fluorescence intensity (a.u.)

row,Sequence,binding signal
1,AACCATCATGACCGGCTACCACTAAGCTGCGCCTGTCTACCGGAGTCACCTAGTGCAG,8700 fluorescence intensity (a.u.)
2,GGAATTTCTCAGCTCACACGAGTCACGGACCCACCACCACCGGAGTCACCTAGTGCAG,8960 fluorescence intensity (a.u.)
3,GGGCGGAGCGGGGCGGAGGGAGAGGAGGGAGAGGAGGGAGCGGAGTCACCTAGTGCAG,8480 fluorescence intensity (a.u.)
4,GGACCTACTTTCGCGATTTTCCCCGGTTGGCCACTACTTTCGGAGTCACCTAGTGCAG,18800 fluorescence intensity (a.u.)
5,AATTACTATAACACATCTTCCTAACAAATGCACCTCAATACGGAGTCACCTAGTGCAG,8050 fluorescence intensity (a.u.)
6,CTAGCTTTGAGGTGGAGGTGGTGGTGGAGGAGGAGGAGGACGGAGTCACCTAGTGCAG,12600 fluorescence intensity (a.u.)
7,GCTTTTGAGTTGACAGCCACCGTTTTTAACCAACGCGCGACGGAGTCACCTAGTGCAG,8140 fluorescence intensity (a.u.)
8,TCCGGTTGTTTGCCGTGGCACTTCCTTTCTCCCTATTGGCCGGAGTCACCTAGTGCAG,8260 fluorescence intensity (a.u.)
9,CACTATTCACGTTTAACGTTTGACCGTTCTTCTTATTTGACGGAGTCACCTAGTGCAG,10300 fluorescence intensity (a.u.)
10,TGTCGCCATCGTATCACCGTCGCGTCGCCATCCCGTCGCCCGGAGTCACCTAGTGCAG,8070 fluorescence intensity (a.u.)
11,AAAATGTTTGACACCGTTGACTTTTTAGCATATGTTTGACCGGAGTCACCTAGTGCAG,30800 fluorescence intensity (a.u.)
12,ACTCCTCTGCATGCTTTTTTTTTCCCTTCAGTTTCAGTTGCGGAGTCACCTAGTGCAG,11200 fluorescence intensity (a.u.)
13,CTTCCCTAAATGTTTGACACCGTTGACTTTTTAAAATATACGGAGTCACCTAGTGCAG,10500 fluorescence intensity (a.u.)
14,CCCAGGTAGGATATGTGTATGTGTTTATATGGGTGAGTCTCGGAGTCACCTAGTGCAG,9300 fluorescence intensity (a.u.)
15,TTTGGGTTGTGCTTAGGTTTCCTTCTCGGGCTTTGTTGTACGGAGTCACCTAGTGCAG,18700 fluorescence intensity (a.u.)
16,ATTGGGTTCTTGGAGCTGTTGGATTGGGTTTTTTTGGGAGCGGAGTCACCTAGTGCAG,9180 fluorescence intensity (a.u.)
17,GAGCTCCTGTTGGTCGGGGACGTTTCGCGTTGGTTCCTCTCGGAGTCACCTAGTGCAG,12000 fluorescence intensity (a.u.)
18,CGCTGCGCTGCCGGTCCATTTCTAGAAGCCCTCGCGCTCCCGGAGTCACCTAGTGCAG,9130 fluorescence intensity (a.u.)
19,TCTTTTTTCCATCCATCTTTTTTTCGCCGTTCTTTCCGGTCGGAGTCACCTAGTGCAG,8220 fluorescence intensity (a.u.)
20,CTACTTTACCAGCTCATCTATCACATCTTAACTGTATTTTCGGAGTCACCTAGTGCAG,10300 fluorescence intensity (a.u.)
21,ACGCCCGCTTGATCCGCCTGCTGCGCGCGCGCGAGTTTTTCGGAGTCACCTAGTGCAG,9160 fluorescence intensity (a.u.)
22,CCTTAGTCAGCCTCTGCTTCTGCTCCGTGCTCGCCGGCGCCGGAGTCACCTAGTGCAG,12600 fluorescence intensity (a.u.)
23,CCTCCGTTTCTATATATTTAATATTGTTGACTTTTTAGCACGGAGTCACCTAGTGCAG,12000 fluorescence intensity (a.u.)
24,GTGGTTTCATCTATTTTGTGTTGTTTACTCGTATCTGTTACGGAGTCACCTAGTGCAG,10600 fluorescence intensity (a.u.)
25,GTCTACATGAACCATTCCAAATGACTTTTATAGGATTTCACGGAGTCACCTAGTGCAG,8340 fluorescence intensity (a.u.)
26,ATTTTACCAGTCTTGGAGATTTTAATCTTGTATAGTTTTCCGGAGTCACCTAGTGCAG,9110 fluorescence intensity (a.u.)
27,GCGGAGGAGGTGGTGGTGGTGGAGGAGGAGGAGGCCAAGGCGGAGTCACCTAGTGCAG,19300 fluorescence intensity (a.u.)
